Bioassay records from PubChem BioAssay.
DT40 TDP1 CPT: DT40-hTDP1 cell growth loss with CPT | chicken DT40 Tdp1-/-;hTDP1 cells + 20 nM CPT, ATP luminescence, 48 h | Potency, µM (top dose mostly 46.2 µM), actives largely listed as inhibitors | 420,000 tested, 12% active | AID 686979; note: nearly all actives have a fitted effect of over 55% in size
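Chicken DT40 Tdp1-/- cells stably complemented with human TDP1 were seeded at 400 cells/well in medium containing 20 nM camptothecin, exposed to pin-transferred compounds, and grown at 37 °C for at least 48 hr. Viability was read as ATP luminescence.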
TDP1 cell noCPT: qHTS for Inhibitors of human tyrosyl-DNA phosphodiesterase 1 (TDP1): qHTS in cells in absence of CPT. DT40 Tdp1-/- hTDP1 cells, no CPT, ATP luminescence, 48 h. Potency, µM (titrated, usually from 46.2 µM), most hits filed as inhibitors. 420,000 tested, 15% active. AID 686978, 2013; note: nearly all actives have a fitted effect of over 55% in size
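Stably hTDP1-transfected Tdp1-null chicken DT40 cells were treated with library compounds minus camptothecin and grown for at least 48 hr at 37 °C, after which cellular ATP was quantified by luminescence.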
ALOX12 inh: ALOX12 (human) lipoxygenase inhibition; P18054; purified 12hLO, xylenol orange hydroperoxide absorbance; Potency, µM (titrated, usually from 108 µM), hits mostly inhibitors; 580,000 tested, 1.1% active
Target sequence (P18054 whole entry, looked up): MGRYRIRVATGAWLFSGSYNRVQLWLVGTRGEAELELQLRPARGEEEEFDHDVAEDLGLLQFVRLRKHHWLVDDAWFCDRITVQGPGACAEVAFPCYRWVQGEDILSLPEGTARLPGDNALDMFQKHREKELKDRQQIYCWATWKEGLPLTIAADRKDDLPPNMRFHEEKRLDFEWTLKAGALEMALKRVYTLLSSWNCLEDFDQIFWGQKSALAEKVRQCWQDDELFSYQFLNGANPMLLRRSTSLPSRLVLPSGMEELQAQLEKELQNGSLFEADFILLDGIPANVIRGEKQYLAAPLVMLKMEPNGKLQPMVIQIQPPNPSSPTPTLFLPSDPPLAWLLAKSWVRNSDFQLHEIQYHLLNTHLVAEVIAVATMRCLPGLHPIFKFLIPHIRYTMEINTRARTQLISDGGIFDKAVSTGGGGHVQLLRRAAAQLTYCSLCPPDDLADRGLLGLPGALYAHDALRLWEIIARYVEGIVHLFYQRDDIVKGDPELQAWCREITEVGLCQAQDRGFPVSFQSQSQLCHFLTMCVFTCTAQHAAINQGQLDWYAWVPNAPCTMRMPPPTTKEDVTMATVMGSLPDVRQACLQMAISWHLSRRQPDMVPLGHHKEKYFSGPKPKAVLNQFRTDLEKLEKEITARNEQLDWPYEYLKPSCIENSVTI
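Purified human 12hLO (150 nM final) in 25 mM Hepes, 0.01% Triton X-100, pH 7.0 was preincubated 15 min at room temperature with compound. Then 40 uM arachidonic acid was added, 30 min. Hydroperoxide was read by Fe-XO absorbance ratio 573/405 nm.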
HT1080NT lethal: kills 2HG-producing HT-1080-NT fibrosarcoma cells; HT-1080-NT fibrosarcoma viability, CellTiter-Glo ATP luminescence, 48 h; Potency, µM (highest dose often 46.1 µM), hits mostly cytotoxic; 360,000 tested, 1.6% active;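 note: NT is the 2HG producing partner of a matched IDH1 knockdown line; nearly all actives have a fitted effect of over 55% in size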
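Viability by CellTiter-Glo luminescence after 48 h compound exposure at 37C of HT-1080-NT cells (750/well, RPMI, 5% FBS). % activity scaled between DMSO wells and medium-only wells, then curve-fitted and categorized by curve class.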
HT1080 IDH1KD tx: toxicity to HT-1080 IDH1 knockdown cells (counter line) | HT-1080 IDH1 knockdown viability, ATP luminescence, 48 h | Potency, µM (series often up to 46.1 µM), most hits filed as cytotoxic | 360,000 tested, 2% active | AID 686971
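Cytotoxicity counter-line: IDH1KD HT-1080, 48 h, CellTiter-Glo. Curves classed by r2, magnitude and activity.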
IL1B secr inh: inflammasome signaling inhibition, IL-1 beta readout. THP-1 LPS/ATP IL-1B secretion, AlphaLISA, 16 h; active compounds read low. activity change, % at 57.5 µM. 360,000 tested, 4.7% active; in the data active = activity change below about -50%; inconclusive = mostly about -30% to -49%
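THP-1 cells pretreated 1 hr with compounds (up to 57.5 uM final), then stimulated with LPS (250 ng/mL final) plus ATP (1.25 mM final); secreted IL-1B measured by AlphaLISA after 16 hr, decreased signal indicating inhibition.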
Numbers stand for hits; i = inactive; ? = inconclusive; nt = no result shown; [ ] = another dose, or the depositor's remark. The full list was thinned out, with hits kept by preference. Unless noted, calls come from the whole dose curve; as a rule, active = well fitted curve in the direction sought with a large enough effect; inconclusive = small, poorly fitted or top-dose-only effect, or another doubt; inactive = no such curve, though single readings can be large; an effect the other way counts as inactive or inconclusive.

SMILES | DT40 TDP1 CPT | TDP1 cell noCPT | ALOX12 inh | HT1080NT lethal | HT1080 IDH1KD tx | IL1B secr inh
CCc1cc(CNC(=O)c2cccc(OC3CCN(S(C)(=O)=O)CC3)c2)on1 | ? | ? | i | 16µM | i | i
O=C(C[C@H]1C=C[C@@H](NS(=O)(=O)c2ccccc2)[C@@H](CO)O1)NCc1ccc(Cl)c(Cl)c1 | ? | 18.4µM | i | i | i | i
CC(C)c1cccc(NC(=O)COC(=O)c2ccccc2OCc2cccc(Br)c2)c1 | ? | 16µM | nt | nt | nt | nt
C=Cn1cc[n+](CC(=O)c2cccs2)c1 | i | i | i | i | i | i
COCCCn1c(=O)c2ccccc2n(Cc2ccccc2C)c1=O | ? | ? | i | i | i | i
CSc1ccccc1NC(=O)c1ccc(OCC2CCCO2)cc1 (centres undefined) | nt | nt | i | nt | nt | nt
O=C(Nc1ccc(Cl)cc1C(F)(F)F)c1cccc(Cl)c1Cl | nt | nt | i | nt | nt | nt
Cc1ncoc1C(=O)N1CC(F)(F)C[C@H]1c1nc(C2CC2)no1 | nt | nt | i | nt | nt | nt
C=CCN1C(c2ccc(Br)cc2)=CS/C1=C(\C#N)c1nnc(N2CCOCC2)n1-c1ccccc1 | ? | i | 40µM | i | i | -73
Cc1nc2c(c(NCCc3cnn(-c4ccccc4)c3)n1)CCNCC2 | nt | nt | i | nt | nt | nt
CCC(CO)Oc1cc(NCc2ccc(C(C)(C)C)cc2)c2ncn(C(C)C)c2c1 (centres undefined) | 13µM | 15µM | i | ? | ? | i
Cc1ccc(-c2nc3cc(NC(=O)c4cc5ccccc5o4)ccc3o2)cc1 | i | ? | i | nt | nt | nt
Cc1nn(CC(=O)Nc2ccc(NC(=O)CC(C)C)cc2)c(=O)c2ccccc12 | nt | nt | i | nt | nt | nt
Cc1cc2c(c(=O)n1Cc1ccccn1)C(c1cc3c(cc1Br)OCO3)C(C#N)=C(N)O2 (centres undefined) | nt | nt | i | nt | nt | nt
NC(=NCCc1c[nH]c2ccccc12)NC(=O)c1ccc(Cl)cc1 | ? | i | 40µM | ? | ? | i
CCOC(=O)c1ccccc1NC(=O)CN1CCCN(Cc2ccccc2)S1(=O)=O | nt | nt | i | nt | nt | nt
Cc1cc(C(=O)Cn2c(=O)c3c(ncn3C3CCCC3)n(Cc3ccccc3)c2=O)c(C)n1C | nt | nt | i | nt | nt | nt
CCc1nnc(NC(=O)C(NS(=O)(=O)c2ccc3c(c2)OCCO3)C(C)C)s1 (centres undefined) | i | i | 35.5µM | i | i | i
NC1=NC(=O)S/C1=C\c1ccc(F)cc1 | i | i | i | 23µM | ? | i
CC(C)(C)c1coc([C@@H]2COCCN2C2CCCCC2)n1 | nt | nt | i | nt | nt | nt
COc1cccc(CNC(=O)Cn2c(=O)cc(C)c3c(C)nn(C)c32)c1OC | 23µM | 18µM | i | nt | nt | nt
O=C(CCCCn1c(=O)c2ccccc2n(CC(=O)Nc2ccc(F)cc2F)c1=O)NCc1ccccc1Cl | i | i | i | nt | nt | nt
CN1CCN(S(=O)(=O)c2cccc(C(=O)N3CCN(c4ccccc4)CC3)c2)CC1 | i | i | i | i | i | i
CCOc1ccc(CN=C(N)N=C(N)N)cc1Cl | 11.6µM | 5.8µM | i | i | i | i
Cc1cc2c([nH]c3ccccc32)c(C)n1 | i | i | ? | i | i | i
SMILES | DT40 TDP1 CPT | TDP1 cell noCPT | ALOX12 inh | HT1080NT lethal | HT1080 IDH1KD tx | IL1B secr inh
CN(CCOc1ccc(F)cc1)C(=O)c1cc2ccccc2oc1=O | nt | nt | i | nt | nt | nt
COc1ccc(-c2c3c(=O)n(C)c(=O)n(C)c3c3n2-c2ccccc2NC3c2ccc(O)cc2O)cc1 (centres undefined) | 16.4µM | 16.4µM | i | nt | nt | nt
CC(=O)c1sc2c(c1C)c(=O)n(-c1ccc(Cl)cc1)c(=O)n2Cc1ccc(Cl)cc1 | 8.2µM | 8.2µM | i | nt | nt | nt
O=C(Nc1nnc(-c2cccnc2)o1)c1cccc(Cl)c1 | 23µM | 16µM | i | i | i | i
CCOC(=O)c1cnc(SCc2nc(-c3ccccc3Cl)oc2C)nc1N | nt | nt | i | nt | nt | nt
CCOc1ccc2oc(C(=O)Nc3ccc4c(c3)OCO4)c(C)c2c1 | i | ? | i | i | i | -50
Cc1ccc(CCNC(=O)c2cccn2-c2nnc(N3CCCCC3)s2)cc1 | nt | nt | i | nt | nt | nt
CC(C)(C)c1nnc(NC(=O)CCS(=O)(=O)Cc2ccccc2)s1 | 9.2µM | 12µM | i | i | ? | i
CC(=O)N1CCC(Cc2ccc(C(=O)NC3CCN(Cc4ccccc4)CC3)cc2)CC1 | nt | nt | i | nt | nt | nt
CC1(C)Cc2c(ccc3ccccc23)C(CCl)N1 (centres undefined) | nt | nt | 5.6µM | nt | nt | nt
COc1cc(/C=C2\SC(=S)N(CCCCC(=O)O)C2=O)ccc1OS(=O)(=O)c1ccc(C)cc1 | ? | ? | ? | i | i | -87
CCCNC(=O)[C@@H]1Cc2cn(Cc3ccncc3)c3cccc(c23)[C@H](CC(C)C)N1 | nt | nt | i | nt | nt | nt
S=C1SCN(Cc2cccs2)CN1Cc1cccs1 | ? | 23.1µM | i | i | i | i
COC(=O)[C@@]1(Cc2ccc(F)cc2)[C@H]2c3cc(C(=O)N(C)C)n(Cc4ccc(S(C)(=O)=O)cc4)c3C[C@H]2CN1C(=O)c1ccccc1 | 21µM | ? | i | i | i | i
O=S(=O)(c1ccc(Br)cc1)N1CCN(Cc2ccco2)CC1 | i | i | i | i | i | i
COc1cc(OC)c2c(C)c(CC(=O)Nc3ccc4c(c3)OCO4)c(=O)oc2c1 | nt | nt | i | nt | nt | nt
CCOCCCNc1nc2c(c(=O)n(C)c(=O)n2C)n1CCCc1ccccc1 | 16.4µM | 20.6µM | i | i | i | i
Cc1ccc(-c2nnn(CC(=O)N(Cc3ccco3)C(C(=O)NC(C)(C)C)c3ccc(C)o3)n2)o1 (centres undefined) | 16µM | 21µM | i | i | i | i
Cn1c(/C=C/c2cccc([N+](=O)[O-])c2)c([N+](=O)[O-])c(=O)n(C)c1=O | ? | 15µM | i | i | ? | -107
C/C(=N\NC(=O)c1cccc2ccccc12)c1ccc(Cl)s1 | nt | nt | i | nt | nt | nt
NC(=Nc1ccccc1)N(c1ccccc1)c1ccccc1 | ? | 13µM | i | i | i | i
Cc1ccc(-n2ncc(C(=O)N3CCN(c4ccccc4F)CC3)c2C2CCN(C(=O)OC(C)(C)C)CC2)cc1C | ? | i | i | nt | nt | nt
CCSc1nc2c(c(=O)n(C)c(=O)n2C)n1CCCc1ccccc1 | nt | nt | i | nt | nt | nt
O=C(c1ccco1)N1CCN(c2ncnc3scc(-c4ccc(F)cc4)c23)CC1 | ? | ? | i | ? | ? | i
CCOC(=O)c1ccccc1NC(=O)CN(c1ccccc1)S(=O)(=O)c1ccc(OCC)cc1 | 23µM | 15µM | i | nt | nt | nt
O=C(O)c1ccccc1NC(=O)C(c1ccccc1)c1ccccc1 | i | i | ? | i | i | i
